An excerpt weighted towards active compounds, which were near 1.2% of everything screened.
TLR4-MyD88 BLA – blocks binding of human TLR4 to MyD88 | 200,000 compounds, 0.18% hits | inhibition, % at 8.4 µM | AID 861 | HeLa CL3-4 TLR4/MyD88 BLA complementation, FRET ratio | O00206+Q99836; in the data active = inhibition above about 25%;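 also: 0% = vehicle and 100% = reference inhibitor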
Neddyl block – inhibitors of human cullin neddylation | P61081+Q13564 | 360,000 compounds, 0.58% hits | AID 651699 | inhibition, % at 25 µM | TR-FRET cullin neddylation, biochemical; in the data active = inhibition above about 36%
TLR9-MyD88 inh – TLR9-MyD88 interaction inhibition | AID 504734 | CHO BLA complementation TLR9-MyD88, CCF4 FRET ratio | Q9NR96+Q99836 | 340,000 compounds, 0.21% hits | inhibition, % at 4.98 µM;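 active = inhibition above the mean over all tested compounds plus 3 SD, cut at about 21% in these data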;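 also: 0% = DMSO only wells and 100% = clavulanate BLA inhibitor control wells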
NOD2 RIPK2 PPI – NOD2-RIPK2 protein interaction inhibition; AID 624267; CHO BLA complementation NOD2-RIPK2, CCF4 ratio; 360,000 compounds, 0.38% hits; inhibition, % at 4.98 µM; in the data active = inhibition above about 21%;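 also: 0% = vehicle only and 100% = reference blocker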
Target sequence (O43353 whole entry, looked up): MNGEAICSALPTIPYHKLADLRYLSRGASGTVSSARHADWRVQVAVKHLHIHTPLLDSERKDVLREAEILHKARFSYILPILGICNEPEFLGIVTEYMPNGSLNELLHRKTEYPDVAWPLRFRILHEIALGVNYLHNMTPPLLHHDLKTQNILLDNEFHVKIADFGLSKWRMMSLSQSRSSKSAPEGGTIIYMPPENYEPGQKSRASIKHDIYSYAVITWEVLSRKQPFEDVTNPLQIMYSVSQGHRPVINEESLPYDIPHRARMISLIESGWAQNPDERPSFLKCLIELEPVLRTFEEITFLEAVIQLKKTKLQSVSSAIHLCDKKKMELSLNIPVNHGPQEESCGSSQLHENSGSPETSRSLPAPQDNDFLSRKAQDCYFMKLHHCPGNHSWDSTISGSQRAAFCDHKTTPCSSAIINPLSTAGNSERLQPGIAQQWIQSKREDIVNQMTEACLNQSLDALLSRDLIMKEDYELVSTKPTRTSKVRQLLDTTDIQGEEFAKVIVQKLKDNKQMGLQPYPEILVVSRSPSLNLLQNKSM
GC-A act – GC-A (human) enzyme activation. HEK293 GC-A cells, cGMP TR-FRET, EC30 ANP; 0% at EC30 ANP, 100% saturating ANP. P16066. activation, % at 10 µM. 370,000 compounds, 0.14% hits; in the data active = activation above about 40%
NPR2 activator – GC-B (human) receptor activation; P20594; AID 1920062; 370,000 compounds, 0.11% hits; HEK293-GC-B cells, CNP EC30, cGMP TR-FRET; 0% at EC30 CNP, 100% saturating CNP; activation, % at 10 µM;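 active = activation at 10 µM reaching about 35% in either raw or pattern-adjusted values, limit read from the data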
* hit, by the source's call; i = inactive; . = not tested or not shown.

SMILES	TLR4-MyD88 BLA	Neddyl block	TLR9-MyD88 inh	NOD2 RIPK2 PPI	GC-A act	NPR2 activator
O=C1CCC2(CCCCC2)N1CCCO	.	.	.	.	-3	-3
COc1ccccc1-c1csc(C(O)c2cccc(Cl)c2)n1 (configuration not stated)	.	-4	.	-3	-1	-3
S=C(c1ccc(-c2cc(Cl)ccc2Cl)o1)N1CCOCC1	9	-5	2	2	18	43*
CC1(C)CN(Cc2ccccc2)C(=O)[C@H]1CC(=O)Nc1ccc(Br)cc1	.	-8	7	3	1	3
CCC(=O)Nc1nnc(-c2ccncc2)s1	8	52*	-2	13	-4	0
O=C(O[C@@H]1OC2COC(=O)c3cc(O)c(O)c(O)c3-c3c(cc(O)c(O)c3O)C(=O)O[C@@H]([C@H]1O)[C@@H]2O)c1cc(O)c(O)c(O)c1	1	38*	-3	-6	.	.
COc1ccccc1NS(=O)(=O)c1cccc(C(=O)N/N=C/c2c(CO)cnc(C)c2O)c1	.	41*	6	8	2	0
COc1cccc(Nc2nc3ccccc3nc2NS(=O)(=O)c2ccc(NC(C)=O)cc2)c1	.	51*	-9	-3	.	.
COc1ccc([C@H]2OC(=O)C[C@H]2C(=O)N2CCN(c3ccccc3C(F)(F)F)CC2)cc1OC	.	.	.	.	-8	-13
COC(=O)CS(=O)(=O)c1nnc([C@H](Cc2ccccc2)NC(=O)OC(C)(C)C)o1	8	3	-2	46*	-18	-15
CC(NC(=O)C1=CC=CN2CCS(=O)(=O)N=C12)c1ccc(Cl)cc1Cl (configuration not stated)	.	55*	8	-1	-1	5
Cc1nc2ccc(NC(=O)c3cc([N+](=O)[O-])cc([N+](=O)[O-])c3Cl)cc2s1	3	-22	-9	4	80*	21
CCCCCN1CCCCC(NC(=O)c2ccc3ccccc3c2)C1=O (configuration not stated)	.	.	.	.	1	-6
Cc1cc(Br)c2nc3c(c(C(=O)O)c2c1)CCCCC3	1	i	-6	-2	64*	18
O=C(Nc1nc2cc3c(cc2s1)OCCO3)c1ccco1	.	43*	-11	-6	-3	-1
O=C(O)c1cccc(N/N=C/c2sc(N3CCOCC3)nc2-c2ccccc2)c1	-3	41*	-3	4	-4	-7
O=C(OCc1cn(Cc2ccc(C(F)(F)F)cc2)nn1)N1CCCC1	.	.	.	.	5	6
Nc1ccc(O)cc1C(=O)OCC(=O)c1ccc(C2CCCCC2)cc1	-8	40*	-11	-5	1	-10
CCOC(=O)C1=C(C)NC(C)=C(C(=O)OCC)C1C(=O)OCC(=O)NC(C)c1ccccc1 (configuration not stated)	.	45*	9	5	-6	-5
COC(=O)[C@H](C(C)C)N(CCc1cn(CC2CCCCC2)nn1)S(=O)(=O)c1ccccc1Br	.	.	.	.	0	6
Cc1cc(C)c(CSc2ncc(-c3ccc([N+](=O)[O-])cc3)[nH]2)c(C)c1	14	0	17	41*	-3	3
CC1Cc2c([nH]c3ccccc23)C(=O)N1 (configuration not stated)	.	50*	-3	-4	4	-1
Cn1cc([N+](=O)[O-])c(C(=O)Nc2nc(-c3ccc(Cl)cc3)cs2)n1	21	-26	6	12	60*	-2
COc1ccc(OC)c(/C=C/C(=O)OCC(=O)Nc2ccc(Cl)c(S(=O)(=O)N(C)C)c2)c1	10	.	-4	1	4	1
COc1cccc(CNC(=O)[C@@H]2CCCN2C(=O)[C@H]2CCCCN2S(=O)(=O)c2ccc(OC)c(C)c2)c1	.	-1	.	-11	-3	0
SMILES	TLR4-MyD88 BLA	Neddyl block	TLR9-MyD88 inh	NOD2 RIPK2 PPI	GC-A act	NPR2 activator
Oc1c(Br)cc(Br)cc1C=Nc1cccc2ncccc12	.	55*	3	6	0	-6
Oc1cccc(Nc2ncnc3c2oc2ccccc23)c1	.	48*	-8	1	-1	0
O=C(NCCCCCCCN1CCCCCCC1)C(C1CCCCC1)C1CCCCC1	.	-2	-9	2	-3	-2
COc1ccc(C)cc1NS(=O)(=O)c1ccccc1	.	5	8	-10	-7	-4
Cc1ccc(C)c2sc(NC(=O)c3ccc(N4C(=O)CCC4=O)cc3)nc12	-2	33	4	-5	4	-3
O=C(NCCc1c[nH]c2ccccc12)OCc1cn(-c2cccc(C(F)(F)F)c2)nn1	.	.	.	.	-1	1
CN=C1S/C(=C/c2cc(C)n(Cc3ccccc3)c2C)C(=O)N1C	.	.	.	.	-4	-9
COC(=O)[C@]12C[C@H](CC(=O)NCc3cccs3)C(=O)N(Cc3ccc(Cl)cc3Cl)C1=C[C@H](C(C)(C)C)O[C@@H]2C	.	.	.	.	-8	-13
COc1ccc(-n2c(SCc3nc4ccccc4[nH]3)nc3ccccc3c2=O)cc1	.	.	.	.	1	10
CC(=O)/C=C\c1cn(-c2ncc(C(F)(F)F)cc2Cl)c2ccccc12	1	18	-1	1	-23	-19
COC(=O)[C@H]1C[C@@]2(C#N)c3ccccc3N(C(=O)OC(C)(C)C)[C@H]2N1C(=O)OC(C)(C)C	.	.	.	.	-4	-8
CC(C)(C)NC(=O)COC(=O)c1ccccc1Nc1ccc(SC(F)F)cc1	-10	38	-7	-3	10	-4
O=C(Nc1cccc2nsnc12)c1ccc2c(c1)OCCO2	6	46*	-1	15	-2	-1
COc1ccc(OC)c2[nH]c(C(=O)N/N=C/c3ccccc3O)cc12	.	23	8	13	-2	-10
NC(=O)C1CCN(C(=S)c2ccc(-c3ccc(Br)cc3)o2)CC1	8	-17	.	-1	45*	47*
CCOC(=O)CSc1nc(-c2ccccc2)ns1	2	-12	6	-10	55*	-12
O=[N+]([O-])c1ccc(-c2cnc(SCc3ccccc3Cl)[nH]2)cc1	25*	-32	15	14	6	-2
Cc1cccc(NC(=O)CN(C)C(=O)Cc2ccc(-c3ccccc3)cc2)c1C	.	-14	5	3	9	-7
O=C(CCCCN1CCCCC1)c1ccccc1	.	1	1	5	2	4
C[C@H](CO)N1C[C@H](C)[C@@H](CN(C)S(=O)(=O)c2cn(C)cn2)Oc2ccc(NC(=O)C3CCCCC3)cc2C1=O	.	11	-3	-3	2	3
C[C@@H](NC(=O)/C(C#N)=C/c1ccc(O)c(O)c1)c1ccccc1	.	-5	0	-12	-1	-1

Screening data from PubChem BioAssay.
